Assay results: PubChem BioAssay AID1159580 (chemical genetic matrix, 2015)
In all, about 5,500 compounds went through this assay and about 2,000 (36%) were called active. Roughly 18% stayed inconclusive and do not appear here. Cut-off read from the data, not from the text of the source: active = normalized growth mostly below about 0.91 (no sharp cut-off); inconclusive = no clear call, values can overlap the other calls; inactive = mostly above about 0.92. The list shows a part of the results.

Test: chemical genetic growth profiling, strain panel (AID 1159580);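 note: tested at 20 µM; growth read once vehicle control cultures reached saturation at 30 °C; 1 = growth at the plate median or of vehicle wells; lower values mean less growth of the strain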
Conditions: growth OD

Measured: normalized growth

CC1=NCCc2c1[nH]c1cc(O)ccc21
inactive: S. cerevisiae deletion strains, locus YJR075W, strain HOC1, stronger effect = lower value 0.988 | S. cerevisiae deletion strains, locus YKL009W, strain mrt4, stronger effect = lower value 0.951 | S. cerevisiae deletion strains, locus YKL068W, stronger effect = lower value 0.993 | S. cerevisiae deletion strains, locus YKL085W, strain MDH1 (second series), stronger effect = lower value 0.988 | S. cerevisiae deletion strains, locus YKL085W, strain MDH1, stronger effect = lower value 0.988 | S. cerevisiae deletion strains, locus YKL160W, strain elf1, stronger effect = lower value 0.955 | S. cerevisiae deletion strains, locus YKL190W, strain CNB1, stronger effect = lower value 0.999 | S. cerevisiae deletion strains, locus YKR001C, strain vps1, stronger effect = lower value 0.993 | S. cerevisiae deletion strains, locus YKR026C, strain gcn3, stronger effect = lower value 0.989 | S. cerevisiae deletion strains, locus YKR091W, strain srl3, stronger effect = lower value 0.988 | S. cerevisiae deletion strains, locus YLL001W, strain dnm1, stronger effect = lower value 0.984 | S. cerevisiae deletion strains, locus YLL026W, stronger effect = lower value 0.992 | S. cerevisiae deletion strains, locus YLL041C, strain sdh2, stronger effect = lower value 0.97 | S. cerevisiae deletion strains, locus YLR027C, strain aat2, stronger effect = lower value 0.985 | S. cerevisiae deletion strains, locus YLR039C, strain RIC1, stronger effect = lower value 0.993 | S. cerevisiae deletion strains, locus YLR058C, strain SHM2, stronger effect = lower value 0.971 | S. cerevisiae deletion strains, locus YLR102C, strain apc9, stronger effect = lower value 0.993 | S. cerevisiae deletion strains, locus YLR113W, strain HOG1, stronger effect = lower value 1 | S. cerevisiae deletion strains, locus YLR221C, strain rsa3, stronger effect = lower value 1.03 | S. cerevisiae deletion strains, locus YLR258W, strain gsy2, stronger effect = lower value 0.967 | S. cerevisiae deletion strains, locus YLR262C, strain YPT6 (second series), stronger effect = lower value 0.989 | S. cerevisiae deletion strains, locus YLR262C, strain YPT6, stronger effect = lower value 0.95 | S. cerevisiae deletion strains, locus YLR268W, strain sec22, stronger effect = lower value 1.05 | S. cerevisiae deletion strains, locus YLR320W, strain mms22, stronger effect = lower value 1.03 | S. cerevisiae deletion strains, locus YLR330W, strain CHS5, stronger effect = lower value 0.996 | S. cerevisiae deletion strains, locus YLR342W, strain FKS1 (second series), stronger effect = lower value 0.996 | S. cerevisiae deletion strains, locus YLR342W, strain FKS1, stronger effect = lower value 0.992 | S. cerevisiae deletion strains, locus YLR357W, strain rsc2, stronger effect = lower value 0.973 | S. cerevisiae deletion strains, locus YLR370C, strain arc18, stronger effect = lower value 0.973 | S. cerevisiae deletion strains, locus YLR371W, strain rom2, stronger effect = lower value 0.978 | S. cerevisiae deletion strains, locus YLR384C, strain iki3, stronger effect = lower value 0.994 | S. cerevisiae deletion strains, locus YLR418C, strain cdc73, stronger effect = lower value 0.995 | S. cerevisiae deletion strains, locus YML016C, strain PPZ1, stronger effect = lower value 0.997 | S. cerevisiae deletion strains, locus YML032C, strain rad52, stronger effect = lower value 0.995 | S. cerevisiae deletion strains, locus YML120C, strain ndi1, stronger effect = lower value 0.962 | S. cerevisiae deletion strains, locus YML124C, strain tub3, stronger effect = lower value 0.988 | S. cerevisiae deletion strains, locus YMR058W, strain fet3, stronger effect = lower value 0.994 | S. cerevisiae deletion strains, locus YMR078C, strain ctf18, stronger effect = lower value 0.979 | S. cerevisiae deletion strains, locus YMR125W, strain sto1, stronger effect = lower value 0.928 | S. cerevisiae deletion strains, locus YMR129W, stronger effect = lower value 0.986 | S. cerevisiae deletion strains, locus YMR205C, strain PFK2, stronger effect = lower value 0.95 | S. cerevisiae deletion strains, locus YMR223W, strain ubp8, stronger effect = lower value 0.961 | S. cerevisiae deletion strains, locus YMR231W, strain pep5, stronger effect = lower value 0.991 | S. cerevisiae deletion strains, locus YMR263W, strain SAP30, stronger effect = lower value 0.99 | S. cerevisiae deletion strains, locus YMR307W, strain GAS1, stronger effect = lower value 0.987 | S. cerevisiae deletion strains, locus YNL067W, strain RPL9B, stronger effect = lower value 1.02 | S. cerevisiae deletion strains, locus YNL071W, strain lat1, stronger effect = lower value 0.981 | S. cerevisiae deletion strains, locus YNL128W, strain TEP1, stronger effect = lower value 0.97 | S. cerevisiae deletion strains, locus YNL153C, strain GIM3, stronger effect = lower value 1 | S. cerevisiae deletion strains, locus YNL183C, strain NPR1, stronger effect = lower value 0.928 | S. cerevisiae deletion strains, locus YNL209W, strain ssb2, stronger effect = lower value 0.988 | S. cerevisiae deletion strains, locus YNL233W, strain BNI4, stronger effect = lower value 1 | S. cerevisiae deletion strains, locus YNL248C, strain rpa49, stronger effect = lower value 0.926 | S. cerevisiae deletion strains, locus YNL250W, strain rad50, stronger effect = lower value 0.981 | S. cerevisiae deletion strains, locus YNL271C, strain bni1, stronger effect = lower value 1 | S. cerevisiae deletion strains, locus YNL298W, strain CLA4, stronger effect = lower value 0.985 | S. cerevisiae deletion strains, locus YNL307C, strain MCK1, stronger effect = lower value 0.988 | S. cerevisiae deletion strains, locus YNL322C, strain KRE1 (second series), stronger effect = lower value 0.981 | S. cerevisiae deletion strains, locus YNL322C, strain KRE1, stronger effect = lower value 0.992 | S. cerevisiae deletion strains, locus YNR049C, strain mso1, stronger effect = lower value 0.97 | S. cerevisiae deletion strains, locus YNR052C, strain pop2, stronger effect = lower value 0.995 | S. cerevisiae deletion strains, locus YOL006C, strain TOP1, stronger effect = lower value 1.04 | S. cerevisiae deletion strains, locus YOL012C, strain htz1 1.3 | S. cerevisiae deletion strains, locus YOL147C, strain pex11, stronger effect = lower value 0.998 | S. cerevisiae deletion strains, locus YOR001W, strain rrp6, stronger effect = lower value 1.01 | S. cerevisiae deletion strains, locus YOR061W, strain CKA2, stronger effect = lower value 0.978 | S. cerevisiae deletion strains, locus YOR069W, strain VPS5, stronger effect = lower value 0.973 | S. cerevisiae deletion strains, locus YOR070C, strain gyp1, stronger effect = lower value 1.01 | S. cerevisiae deletion strains, locus YOR080W, strain dia2, stronger effect = lower value 1.01 | S. cerevisiae deletion strains, locus YOR083W, strain WHI5, stronger effect = lower value 0.954 | S. cerevisiae deletion strains, locus YOR106W, strain vam3, stronger effect = lower value 0.93 | S. cerevisiae deletion strains, locus YOR136W, strain idh2, stronger effect = lower value 0.985 | S. cerevisiae deletion strains, locus YOR144C, strain elg1, stronger effect = lower value 0.994 | S. cerevisiae deletion strains, locus YOR184W, strain ser1, stronger effect = lower value 0.969 | S. cerevisiae deletion strains, locus YOR231W, strain MKK1, stronger effect = lower value 0.985 | S. cerevisiae deletion strains, locus YOR265W, strain rbl2, stronger effect = lower value 0.976 | S. cerevisiae deletion strains, locus YOR270C, strain vph1, stronger effect = lower value 1.02 | S. cerevisiae deletion strains, locus YOR290C, strain snf2, stronger effect = lower value 0.911 | S. cerevisiae deletion strains, locus YOR316C, strain cot1, stronger effect = lower value 0.992 | S. cerevisiae deletion strains, locus YPL051W, strain arl3, stronger effect = lower value 1.01 | S. cerevisiae deletion strains, locus YPL055C, strain LGE1, stronger effect = lower value 0.956 | S. cerevisiae deletion strains, locus YPL078C, strain atp4, stronger effect = lower value 0.928 | S. cerevisiae deletion strains, locus YPL106C, strain sse1, stronger effect = lower value 0.943 | S. cerevisiae deletion strains, locus YPL240C, strain hsp82, stronger effect = lower value 0.992 | S. cerevisiae deletion strains, locus YPL241C, strain CIN2, stronger effect = lower value 0.996 | S. cerevisiae deletion strains, locus YPL256C, strain CLN2, stronger effect = lower value 0.991 | S. cerevisiae deletion strains, locus YPR119W, strain clb2, stronger effect = lower value 0.989 | S. cerevisiae deletion strains, locus YPR141C, strain kar3, stronger effect = lower value 0.981 | S. cerevisiae deletion strains, locus YPR163C, strain tif3, stronger effect = lower value 1 | S. cerevisiae deletion strains, locus YPR167C, strain met16, stronger effect = lower value 0.998 | S. cerevisiae deletion strains, strain wtn01, stronger effect = lower value 0.992 | S. cerevisiae strains, strain wild type, stronger effect = lower value 0.988
